Hits are enriched below; roughly 1.1% of the tested compounds scored in any of these assays.
NCOA1 inh = human NCOA1 inhibition | Q15788 | HEK293 GAL4-SRC1 luciferase reporter, luminescence | inhibition, % at 3.6 µM | actives 0.12% (n = 360,000) | AID 588354;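 active = inhibition above the campaign mean plus 3 SD, with each screening campaign given its own cutoff, cut at about 60% in these data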;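 also: 0% = DMSO treated cells and 100% = gossypol at 36 µM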
NCOA2 inhibitor = inhibits human steroid receptor coactivator 2 | inhibition, % at 9 µM | actives 0.17% (n = 370,000) | HEK293 GAL4-SRC2 luciferase reporter, luminescence;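 active = inhibition above the mean inhibition of all tested compounds plus 3 SD, set per campaign, cut at about 52% in these data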;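 also: 0% = DMSO treated cells and 100% = cells given Gossypol at 36 µM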
SRC3 inh = inhibitors of human steroid receptor coactivator 3 (SRC3). Q9Y6Q9. HEK293 GAL4-SRC3 luciferase reporter, luminescence. inhibition, % at 3.6 µM. actives 0.17% (n = 360,000). AID 588352;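 active = inhibition above a per-campaign cutoff, the mean of all compounds plus 3 SD, cut at about 60% in these data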;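 also: 0% = DMSO-treated cells and 100% = gossypol-treated cells at 36 µM; higher means less SRC3-driven luciferase light from the GAL4 reporter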
LRH-1 inv ag = suppresses constitutive activity of human LRH-1; HEK293T StAR-luciferase reporter, LRH-1 transfected, 24 h; inhibition, % at 3.6 µM; actives 0.13% (n = 360,000); AID 602396;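 active = inhibition above the mean inhibition of all tested compounds plus 3 SD, cut at about 73% in these data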;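 also: 0% = DMSO wells and 100% = reporter-only cells lacking LRH-1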
Shn3 inh set2 = inhibitors of Schnurri-3 3'UTR reporter in osteoblasts; Clone20 osteoblast Shn3 3'UTR firefly luciferase, 24 h; inhibition, % at 12.5 µM; actives 0.52% (n = 360,000); AID 588674;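 active = mean inhibition of at least 75% with every replicate also reaching 75%; inconclusive = mean inhibition at least 75% but some replicate below; inactive = mean inhibition below 75%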;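 also: 0% = median of neutral control wells and 100% = pilot-screen positive control compound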
Gli-Sufu block = Gli-Sufu pathway antagonism | Sufu-KO-LIGHT fibroblasts, Gli luciferase reporter luminescence | inhibition, % at 5 µM | actives 0.74% (n = 340,000) | AID 588413;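 active = inhibition above about 55%, limit read from the data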;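 also: 0% = DMSO-treated cells and 100% = wells with medium but no cells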
* = called active by the depositor; u = inconclusive; x = no result shown; ! = repeats disagree.

SMILES	NCOA1 inh	NCOA2 inhibitor	SRC3 inh	LRH-1 inv ag	Shn3 inh set2	Gli-Sufu block
O=C1C(SCCO)=C(SCCO)C(=O)c2ccccc21	-12.0	-19.8	-27.7	50.8	92.5*	6.6
Cc1nc2ccc(S(=O)(=O)c3ccc4nc(C)[nH]c4c3)cc2[nH]1	-1.6	-17.4	0.0	9.9	-7.7	-3.0
C/C(C=NNC(=O)CSc1nc2ccccc2n1Cc1ccccc1Cl)=C\c1ccccc1	x	8.6	x	x	x	x
CC(=O)N1c2ccc(S(=O)(=O)N3CCC(C(=O)Nc4cccc(Cl)c4)CC3)cc2CC1C (stereo unspecified)	-11.8	22.7	2.0	14.8	89.1*	73.0*
CN1C=C/C(=C\c2cc[n+](C)c3ccccc23)c2ccccc21	52.7	22.8	38.4	80.6*	69.1	77.4*
CC(C)(C)c1cc(C(=O)N/N=C/c2ccccc2O)n(-c2ccccc2)n1	-29.8	25.5	34.8	15.1	91.4*	44.7
CS(=O)(=O)N(CC(=O)Nc1ccccc1-c1ccccc1)c1ccc(F)cc1	-7.6	17.6	9.7	-8.0	-1.2	3.5
Cc1ccccc1Cn1cc(CN2[C@@H](CC(C)C)COc3cccc(F)c3S2(=O)=O)nn1	x	0.1	x	x	x	x
CS(=O)(=O)c1nc(-c2ccccc2)cc(C(F)(F)F)n1	-35.8	2.7	-56.9	-27.3	95.1*	22.6
O=C(c1cc(Cl)cc(Cl)c1)N1CCC(Oc2cccnc2)CC1	x	-4.0	x	x	x	x
Cc1ccc(NC(=O)C2CCN(c3ncnc4sc(C)c(C)c34)CC2)cc1S(=O)(=O)N(C)C	24.4	4.0	35.2	-2.9	34.0	40.5
COc1ccccc1Cc1c(-c2ccco2)nc2c(C)cc(Br)cn12	2.4	x	-17.9	16.8	93.6*	x
CCCCC(=O)NC(c1ccccc1Cl)c1ccc2cccnc2c1O (stereo unspecified)	53.9	32.2	73.4*	60.5	87.9*	86.5*
Cc1ccccc1OCC(O)CNC1CCC(NCC(O)COc2ccccc2C)CC1 (stereo unspecified)	-1.5	-5.0	4.6	4.9	97.0*	25.9
O=C(Nc1ccc(F)cc1F)C1CCCN1S(=O)(=O)c1cccnc1 (stereo unspecified)	x	19.0	x	x	x	x
CCOC(=O)c1cc([N+](=O)[O-])cc([N+](=O)[O-])c1Sc1ncnc2nc[nH]c12	-40.0	-24.0	-10.7	4.0	95.7*	9.6
COc1ccc(NC(=O)C2CCN(S(=O)(=O)c3ccc(N4CCCC4=O)cc3)CC2)c(OC)c1	15.3	14.8	7.1	8.9	14.1	39.1
O=C(NCCc1ccc2c(c1)OCO2)c1cc(-c2ccccc2)c(N2CCOCC2)s1	x	-18.4	x	x	x	x
O=C(Cc1ccccc1)NCCS(=O)(=O)N1CCN(c2ccccc2)CC1	-7.1	6.8	-6.1	-19.3	2.3	-4.5
CCCC(=O)OC12CCCN(C1)/C(=C/c1cccc(Cl)c1)C2 (stereo unspecified)	x	10.8	x	x	x	x
CCOCCCn1c(SCC(=O)Nc2ccccc2)nc2ccccc2c1=O	-6.4	23.7	-7.9	5.8	6.4	25.6
Nc1cc2ccncc2c2ccccc12	66.6*	39.6	59.6	65.7	10.4	-7.8
O=C(NC1=NCCS1)C1COc2ccccc2O1 (stereo unspecified)	22.1	57.4*	28.5	-9.7	79.5	38.8
C/C(=N\NC(=O)c1ccccc1-n1cccc1)c1ccccn1	10.4	7.4	3.4	0.1	93.0*	x
COc1ccc(C(=O)N/N=C/c2cc(Br)ccc2O)cc1OC	34.1	18.2	63.8*	20.1	91.4*	19.3
SMILES	NCOA1 inh	NCOA2 inhibitor	SRC3 inh	LRH-1 inv ag	Shn3 inh set2	Gli-Sufu block
COC(=O)c1ccc2c(c1)C(C)(C)C(/C=C/c1ccccc1O)=[N+]2C	19.3	18.7	59.4	18.3	96.9*	64.8*
CC(=O)NC1CCCCN(Cc2cccc(F)c2)C1=O (stereo unspecified)	x	-17.7	x	x	x	x
O=C(/C=C/c1cn(-c2ccccc2)nc1-c1cccnc1)c1ccco1	2.4	64.0*	8.4	1.9	-5.5	-2.0
COC(=O)C1CN(Cc2cn(Cc3ccc(OC)cc3)nn2)CCS(=O)(=O)N1Cc1ccccc1 (stereo unspecified)	x	6.8	x	x	x	x
CC1Sc2ccc(S(=O)(=O)N3CCC(C(=O)Nc4ccc(Cl)cc4)CC3)cc2NC1=O (stereo unspecified)	3.3	23.2	17.9	21.8	89.3*	69.2*
CCCCCCNC(=O)C1CSCCS(=O)(=O)N1Cc1ccc(F)cc1 (stereo unspecified)	x	2.0	x	x	x	x
Cc1c(/C(O)=C2/C(=O)C(=O)N(Cc3cccnc3)C2c2cccs2)cnn1-c1ccccc1 (stereo unspecified)	21.7	-12.9	9.6	17.9	-7.2	8.2
Cn1cc(C2(c3c[nH]c4ccccc34)CCN(C(=O)OC(C)(C)C)CC2)c2ccccc21	x	-9.3	x	x	x	x
O=C(CN1CCN(c2nc(-c3ccccc3)cs2)CC1)Nc1ccc(Cl)cc1	x	6.7	x	x	x	x
CC(C)n1cnc2c(NCc3ccccc3)cc(N[C@H](C)CO)cc21	89.0*	x	92.0*	89.5*	41.8	1.0
CCS(=O)(=O)c1ncc(Cl)c(C(=O)Nc2ccc(S(=O)(=O)N3CCCC(C)C3)cc2)n1 (stereo unspecified)	-35.6	-29.6	-79.9	-7.5	97.5*	20.2
CSc1nnc(NC(=O)c2nc(S(=O)(=O)Cc3cccc(C)c3)ncc2Cl)s1	-43.5	56.4*	-17.1	13.9	96.0*	16.2
CCOc1cc(/C=N/N=C(N)N)ccc1OCc1ccc(Cl)cc1	6.2	-29.4	12.5	0.0	95.3*	2.7
CCCCOc1ccc(Br)cc1CSC(=N)N	-4.6	40.7	-1.4	41.4	91.6*	64.8*
COc1ccc(Cn2cc(CN3[C@H](CC(C)C)COc4cc(Br)ccc4S3(=O)=O)nn2)cc1	x	6.9	x	x	x	x
Cc1ccccc1OCC(O)Cn1c(=N)n(Cc2ccccc2)c2ccccc21 (stereo unspecified)	4.4	25.6	4.1	-7.1	87.2*	35.0
CC1=CN2C(=N)/C(=C/c3ccc([N+](=O)[O-])o3)C(=O)N=C2S1	-26.6	-18.2	-14.9	13.6	93.6*	4.8
CCNC(=O)NC(=O)COC(=O)CCCSc1nc2ccccc2[nH]1	4.0	-4.9	-11.5	11.8	-18.4	26.1
CCCCCCCCSC1=CC(=O)C(OC)=C(OC)C1=O	-13.5	14.4	-55.8	-1.4	94.9*	x
Cc1ccc(NC(=S)N2CCN(Cc3ccc4c(c3)OCO4)CC2)c(C)c1	-2.1	-2.2	12.8	11.4	15.2	2.7
CCCCC(=O)NC(c1ccccc1)c1ccc2cccnc2c1O (stereo unspecified)	40.4	-11.1	66.1*	88.7*	93.0*	-26.5
